Methyltransferases: Primary Screen for Target Class Profiling of Small Molecule Inhibitors of Methyltransferases. 25,000 tested, 3.9% active. calls only at 40 µM. AID 1745853, 2022. purified enzyme, MTase-Glo SAH luminescence; hits give low values; call rule not given here
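Each enzyme was assayed with SAM and its substrate. SAH formation detected by MTase-Glo luminescence; single-point 40 uM screen[…].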
An asterisk follows results filed as active; i = inactive; + = active, no number. This excerpt belongs to a sample that is enriched for hits. % is scaled to controls: 0 for no effect and ±100 for the full control effect.

SMILES	Methyltransferases
COc1ccc(Cl)cc1NC(=O)Cn1nc2n(Cc3ccccc3)c(=O)c3ccccc3n2c1=O	i
COC(=O)Cn1c(=O)oc2cc(S(=O)(=O)NCC(C)c3ccccc3)ccc21 (stereo not drawn)	i
CC1CCN(CCCNC(=O)CCc2nnc3n(Cc4ccccc4)c(=O)c4ccccc4n23)CC1	+
COc1ccc(OC)c(CCNC(=O)Cn2ccc3cc(S(=O)(=O)N4CCCC4)ccc32)c1	i
CN1CCN(Cc2ccc(NC(=O)Nc3ccc(Oc4cc(NC(=O)C5CC5)ncn4)cc3)cc2C(F)(F)F)CC1	+
OC[C@H]1O[C@@H](OC[C@H]2O[C@@H](OCc3ccccc3)[C@H](O)[C@@H](O)[C@@H]2O)[C@H](O)[C@@H](O)[C@@H]1O	i
NC(Cc1cccc(-c2ccccc2CP(=O)(O)O)c1)C(=O)O (stereo not drawn)	i
CC1=C(CCC(C)O[C@@H]2O[C@H](CO)[C@@H](O)[C@H](O)[C@H]2O)C(C)(C)CCC1=O (stereo partly drawn)	+
CC(C)OCCCNC(=O)CCc1nnc2n(CCCOC(C)C)c(=O)c3ccccc3n12	i
Cc1ccc(CSc2nnc3n(CCCOC(C)C)c(=O)c4ccccc4n23)cc1	i
Cc1ccc(CN2C(=O)c3nc4ccccc4n3CC2(C)C(=O)NC2CCCCC2C)cc1 (stereo not drawn)	i
CC(C)NC(=O)c1ccc2c(=O)n(C(C)C)c3nn(CC(=O)Nc4cccc(Cl)c4)c(=O)n3c2c1	i
Fc1ccc2[nH]ccc2c1-c1nc(N2CCOCC2)c2sc(CN3CCN(CC4CC4)CC3)cc2n1	+
COc1ccc(Br)cc1CN1C(=O)c2cc3ccccc3n2CC1(C)C(=O)NCc1ccccc1 (stereo not drawn)	i
Cc1ccc(Cn2c(=O)c3ccccc3n3c(CCC(=O)Nc4cccc(Cl)c4)nnc23)cc1	i
CC[n+]1c(/C=C/C=C2/N(C)c3ccccc3C2(C)C)sc2ccccc21	+
CC(C)OCCCN1C(=O)c2cc3ccccc3n2CC1(C)C(=O)NC1CCCCC1 (stereo not drawn)	i
CC1(C(=O)NC2CCCC2)Cn2c(ccc2-c2ccco2)C(=O)N1c1ccc(Cl)cc1 (stereo not drawn)	i
CCOC(=O)C1CCN(C(=O)CNS(=O)(=O)c2ccc3nc(C)sc3c2)CC1	i
NS(=O)(=O)c1cccc2c1c([N+](=O)[O-])cc1nc(O)c(O)nc12	+
COc1ccc(CCNc2ncnc3c2CN(C2CCC2)C(=O)N(C)C3)cc1	i
Cc1nc(C#Cc2ccnc(Cl)c2)c(C)n1-c1ccc(F)cc1	+
CC1(C(=O)NCc2ccc(F)cc2)Cn2cnc(C(=O)NCCc3ccccc3Cl)c2C(=O)N1C1CC1 (stereo not drawn)	i
O=C(Cn1nc2nc(Nc3ccc(F)cc3)ccn2c1=O)Nc1cc(F)cc(F)c1	i
COc1ccc(N2C(=O)c3cc4ccccc4n3CC2(C)C(=O)NC2CCCCC2)cc1OC (stereo not drawn)	i
SMILES	Methyltransferases
CC1=NOC(C(=O)N2CCCn3nc(C(=O)NCCN(C)C)cc3C2)C1 (stereo not drawn)	i
CC(=O)Nc1ccc(-c2nnc3n(CCc4ccccc4)c(=O)c4ccccc4n23)cc1	i
CCN1CCN(Cc2ccc(-c3cc4c(N[C@H](C)c5ccccc5)ncnc4[nH]3)cc2)CC1	+
CCc1nc(C(N)=O)c(Nc2ccc(N3CCC(N4CCN(C)CC4)CC3)c(OC)c2)nc1NC1CCOCC1	+
CC(=O)Nc1ccc(Nc2nc3c(S(=O)(=O)c4ccc(Br)cc4)nnn3c3ccccc23)cc1	i
CC(C)CCn1c(=O)c2ccc(C(=O)NC3CCCC3)cc2n2c(=O)n(Cc3ccccc3F)nc12	i
Cc1sc2ccn(CC(C)C)c(=O)c2c1C(=O)N1CCCCC1	i
Cn1c(=O)oc2cc(S(=O)(=O)N3CCCC(C(=O)N4CCC(Cc5nncn5-c5ccccc5)CC4)C3)ccc21 (stereo not drawn)	i
CC1(C(=O)NC2CCCCC2)Cn2nc(-c3cccs3)cc2C(=O)N1c1cccc(Cl)c1 (stereo not drawn)	i
N=C(N)SCCc1cnc[nH]1	i
CC(C)OCCCNC(=O)C1c2c(n(C)c3ccccc23)SCC(=O)N1c1ccccc1F (stereo not drawn)	i
COC(=O)c1ccc(OC)c(CN2CC(=O)N(Cc3ccc(F)cc3)c3ccccc3S2(=O)=O)c1	i
COc1ccc(OC)c(CCNC(=O)CCc2nnc3n(CCCOC(C)C)c(=O)c4ccccc4n23)c1	i
O=C(CCCc1nnc2n3nc(-c4ccccc4)nc3c3ccccc3n12)N1CCN(C2CCCCC2)CC1	i
CC1CCCC(NC(=O)C2(C)Cn3c(nc4ccccc43)C(=O)N2CCc2ccccc2)C1C (stereo not drawn)	i
CCOC(=O)c1cccc(NS(=O)(=O)c2ccc3c(c2)NC(=O)CC(=O)N3)c1	i
CC(C)CCNC(=O)C1(C)Cn2c(cc3ccccc32)C(=O)N1Cc1ccc(OC(C)C)cc1 (stereo not drawn)	i
Cc1ccc(CNc2nc3c(-c4cccc(F)c4)nnn3c3ccccc23)cc1	i
Cc1ccc2c(c1)c(-n1cccc1)c1n2CC(C)(C(=O)NC2CCCCCC2)N(Cc2ccco2)C1=O (stereo not drawn)	i
COC1C=C(C)C(O)(CO)C2(C)CCCC(C)(C)C12 (stereo not drawn)	+
Cc1ccc(NC(=O)CSc2nnc3n(C)c(=O)c4ccc(C(=O)NC5CCCCC5)cc4n23)c(C)c1	i
CC1=CCC2C(C)(C)CCCC2(C)C1CC12OC1C(O)C(CO)=CC2O (stereo not drawn)	i
CCc1cccc(NC(=O)Cn2nc3n(CC(C)C)c(=O)c4ccc(C(=O)NC(C)C)cc4n3c2=O)c1	i
CC(C)CC(NC(=O)OCc1ccccc1)C(=O)NC(CC(C)C)C(=O)NC(CCC(=O)O)C(=O)Nc1ccc2ccccc2c1 (stereo not drawn)	i
Brc1c(Br)c(Br)c2n[nH]nc2c1Br	+
SMILES	Methyltransferases
CCCCCCCOc1cc2c(cc1/C(C)=C/c1ccc(C(=O)O)cc1)C(C)(C)CCS2(=O)=O	+
CCOC(=O)c1cc2n(n1)CC(C)(C(=O)NC1CCC(C)CC1)N(c1ccccc1C)C2=O (stereo not drawn)	i
CC1CCCC(NC(=O)C2(C)Cn3c(nc4ccccc43)C(=O)N2CC2CCCO2)C1C (stereo not drawn)	i
CCCn1c(=O)c2ccccc2n2c(=O)n(CC(=O)NCc3ccc(OC)cc3)nc12	i
CCc1cccc(N2C(=O)CSc3c(c4ccccc4n3C)C2C(=O)NCc2ccc(F)cc2)c1 (stereo not drawn)	i
CCn1c(=O)n(CC)c2cc(S(=O)(=O)Nc3cccc(F)c3)ccc21	i
CC(N)(C(=O)O)c1ccc(C(=O)O)cc1 (stereo not drawn)	i
CCCn1c(=O)c2cc(F)ccc2n2c(SCC(=O)NC(C)CC)nnc12 (stereo not drawn)	i
CCc1nc(-c2cccc(C)c2)c(-c2ccnc(NC(=O)c3ccccc3)c2)s1	i
CCCn1c(=O)c2cc(Cl)ccc2n2c(=O)n(CC(=O)NCc3ccccc3Cl)nc12	i
CC(C)CCn1c(=O)c2ccc(C(=O)NCC(C)C)cc2n2c(=O)n(CC(=O)NC(C)(C)C)nc12	i
CC(C)c1ccc(NC(=O)c2cc3n(n2)CC(C)(C(=O)NC2CCCCCC2)N(C)C3=O)cc1 (stereo not drawn)	i
Cc1ccc(NC(=O)Cn2c(=O)oc3cc(S(=O)(=O)N4CCCC4)ccc32)c(Cl)c1	i
COc1ccccc1N1CCN(c2ncnc3n[nH]c(Br)c23)CC1	+
COC(=O)[C@@H](N)Cc1ccc(O)c(O)c1	i

Screening data: PubChem, National Center for Advancing Translational Sciences (NCATS)
